Laboratory results as given in PubChem BioAssay.
Active and inactive are the calls of the source. Unless noted, the rule behind the calls is not given here.

Legend:
[1] = resazurin metabolic signal in HepG2 cells – cell-based, resazurin fluorescence, 24 h, PK04 Diversity Set, profiling panel (AID 1172); conditions: HepG2 viability, higher = more signal
[2] = budding yeast growth changes without added modifier – OD600, strain BY4716, 24 h, basal condition, primary screen (AID 1173); conditions: S. cerevisiae BY4716 growth, OD600, 24 h; higher = more signal, called active from +8 up or from −8 down
[3] = viability profiling in MM1S myeloma cells – cell-based, resazurin fluorescence, basal, 24 h, PK04 Diversity Set, profiling panel (AID 1174); conditions: higher = more signal, called active from +8 up or from −8 down;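 note: MM1S multiple myeloma cell line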
[4] = target: Dihydroorotate dehydrogenase (quinone), mitochondrial (Plasmodium falciparum (isolate 3D7)) (UniProt Q08210); assay: inhibition of P. falciparum DHODH – biochemical, C-terminal His tag, absorbance 600 nm, primary screen (AID 1175); conditions: PfDHODH enzyme, DCIP absorbance 600 nm; higher = more signal, called active from +8 up or from −8 down;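 note: recombinant parasite enzyme with a five histidine tag at its C terminus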
[5] = inhibition of PAO1 biofilm formation – strain PAO1, LB-PBS medium, absorbance 600 nm, primary screen (AID 1176); conditions: P. aeruginosa PAO1 growth/biofilm, A600, 12 h; higher = more signal
[6] = growth modulation of vineyard yeast isolate – strain RM11-1a, OD600, basal, 24 h, primary screen (AID 1177);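 note: cultures grown under basal conditions with no added stressor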; conditions: S. cerevisiae RM11-1a growth, OD600, 24 h; higher = more signal, called active from +8 up or from −8 down
[7] = growth of efflux-deficient E. coli DRC39 – strain DRC39, OD650, 24 h, E. coli filamentation inducers, primary screen (AID 1178);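 note: growth measured as culture turbidity by optical density at 650 nm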; conditions: E. coli DRC39 acrAB, higher = more signal, called active from +8 up or from −8 down
[8] = growth of efflux-deficient E. coli DRC39 – strain DRC39, OD650, 48 h, E. coli filamentation inducers, primary screen (AID 1179);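 note: screen aims at cell division blockers that make cells filament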; conditions: E. coli DRC39 delta-acrAB growth, higher = more signal, called active from +8 up or from −8 down
[9] = viability profiling in RPMI8226 myeloma cells – cell-based, resazurin fluorescence, basal, 24 h, PK04 Diversity Set, profiling panel (AID 1180); conditions: higher = more signal;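 note: RPMI8826 multiple myeloma cell line at 5000 cells per well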
[10] = target: E3 ubiquitin-protein ligase XIAP (Homo sapiens) (UniProt P98170); assay: small molecules binding XIAP protein – biophysical, small-molecule microarray, fluorescence 635 nm, primary screen (AID 1181); conditions: higher = more signal;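 note: score merges 667 nm emission and signal to noise over triplicate slides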
[11] = system: XIP peptide (Xip251-270) binding; assay: XIP fragment 251-270 binding compounds – biochemical, small-molecule microarray, fluorescence 635/667 nm, 0.1 µg/mL protein, primary screen (AID 1182); conditions: fluorescent protein binding, 635 nm, higher = more signal, called active from +8 up or from −8 down
[12] = system: XIP peptide (Xip251-270); assay: compounds binding XIP fragment 251-270 – biochemical, small-molecule microarray, fluorescence 635/667 nm, 0.5 µg/mL protein, primary screen (AID 1183); conditions: fluorescence 635 nm, higher = more signal
[13] = blood-stage malaria parasite viability loss – strain 3D7, DAPI fluorescence, 100 nL, primary screen (AID 1184);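 note: parasites grown inside human red blood cells in medium with human serum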; conditions: P. falciparum 3D7 growth, 3 d, higher = more signal
[14] = target: Homeobox protein Hox-A13 (Mus musculus) (UniProt Q62424); assay: disruptors of Hoxa13 oligonucleotide interaction – biochemical, fluorescence polarization, labeled oligonucleotide, primary screen (AID 1185); conditions: Hoxa13:DNA binding, 15 min, higher = more signal, called active from +8 up or from −8 down
[15] = blockers of DNA damage checkpoint Chk1 activation – imaging, HeLa, hydroxyurea, phospho-Chk1 antibody, percent positive cells, primary screen (AID 1186); conditions: hydroxyurea-induced phospho-Chk1 immunofluorescence imaging, higher = more signal
[16] = blockers of DNA damage checkpoint Chk1 activation – imaging, HeLa, hydroxyurea, phospho-Chk1 nuclear intensity, primary screen (AID 1187); conditions: hydroxyurea-induced phospho-Chk1 immunofluorescence imaging, higher = more signal

E3 ubiquitin-protein ligase XIAP (Homo sapiens), sequence (P98170 whole entry, looked up, the tested form may be a part): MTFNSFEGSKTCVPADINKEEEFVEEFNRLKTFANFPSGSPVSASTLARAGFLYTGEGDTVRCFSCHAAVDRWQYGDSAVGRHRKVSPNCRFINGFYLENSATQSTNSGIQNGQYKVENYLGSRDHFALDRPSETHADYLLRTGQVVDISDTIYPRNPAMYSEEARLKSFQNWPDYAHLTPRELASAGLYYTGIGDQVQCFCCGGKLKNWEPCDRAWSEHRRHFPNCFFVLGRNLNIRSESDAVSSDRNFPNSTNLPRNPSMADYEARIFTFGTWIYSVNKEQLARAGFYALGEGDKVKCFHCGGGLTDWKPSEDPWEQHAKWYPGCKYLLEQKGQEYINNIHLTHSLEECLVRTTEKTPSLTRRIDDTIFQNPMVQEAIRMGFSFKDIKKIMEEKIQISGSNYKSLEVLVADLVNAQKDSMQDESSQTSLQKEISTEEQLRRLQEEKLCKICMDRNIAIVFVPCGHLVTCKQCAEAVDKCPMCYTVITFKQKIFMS
Homeobox protein Hox-A13 (Mus musculus), sequence (Q62424 whole entry, looked up): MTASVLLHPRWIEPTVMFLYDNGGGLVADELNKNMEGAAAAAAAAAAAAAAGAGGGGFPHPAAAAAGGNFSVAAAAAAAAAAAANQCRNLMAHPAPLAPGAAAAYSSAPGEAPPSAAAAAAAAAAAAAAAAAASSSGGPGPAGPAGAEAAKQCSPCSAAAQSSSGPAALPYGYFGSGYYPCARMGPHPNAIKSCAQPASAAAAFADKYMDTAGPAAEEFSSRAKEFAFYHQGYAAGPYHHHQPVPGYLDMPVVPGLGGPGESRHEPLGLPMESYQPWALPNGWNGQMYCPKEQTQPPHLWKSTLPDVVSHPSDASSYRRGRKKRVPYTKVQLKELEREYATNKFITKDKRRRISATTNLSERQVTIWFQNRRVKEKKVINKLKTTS
Dihydroorotate dehydrogenase (quinone), mitochondrial (Plasmodium falciparum (isolate 3D7)), sequence (Q08210 whole entry, looked up): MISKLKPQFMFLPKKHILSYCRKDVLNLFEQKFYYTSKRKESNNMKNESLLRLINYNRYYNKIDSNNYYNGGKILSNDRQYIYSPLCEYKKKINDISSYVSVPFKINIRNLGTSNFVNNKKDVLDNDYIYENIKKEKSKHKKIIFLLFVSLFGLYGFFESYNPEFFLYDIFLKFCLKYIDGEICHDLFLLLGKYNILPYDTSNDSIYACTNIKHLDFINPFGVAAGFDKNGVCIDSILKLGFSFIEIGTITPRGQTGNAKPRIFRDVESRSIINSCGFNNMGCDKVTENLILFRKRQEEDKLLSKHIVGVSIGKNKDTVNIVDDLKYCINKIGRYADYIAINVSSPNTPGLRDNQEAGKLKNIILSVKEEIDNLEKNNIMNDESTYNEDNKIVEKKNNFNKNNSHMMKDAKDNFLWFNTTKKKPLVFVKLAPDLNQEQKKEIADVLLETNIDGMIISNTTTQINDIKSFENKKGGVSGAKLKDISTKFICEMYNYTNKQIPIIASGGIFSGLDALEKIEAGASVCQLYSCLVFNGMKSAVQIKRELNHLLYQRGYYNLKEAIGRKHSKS

Row | SMILES | z-score [1] | z-score [2] | z-score [3] | composite z-score [4] | z-score [5] | z-score [6] | z-score [7] | z-score [8] | z-score [9] | composite z-score [10] | composite z-score [11] | composite z-score [12] | z-score [13] | z-score [14] | z-score [15] | z-score [16]
1 | C=C(CCCC)/C(=C/C[C@@H](OC(=O)c1ccncc1)c1ccccc1OCCO)c1cc(C(=O)OC)ccc1OC | -0.16 | 0.0793 (inactive) | -1.38 (inactive) | -0.455 (inactive) | 0.506 (inactive) | 0.111 (inactive) | 0.275 (inactive) | 0.223 (inactive) | -0.94 | 0.057 | 0.711 (inactive) | -0.127 | -2.98 | -3.47 (inactive) | -0.585 (inactive) | 0.185 (inactive)
2 | CCOC(=O)C1=CCC(c2cccc(Cl)c2)O1 (stereo not given) | 0.482 | -4.22 (inactive) | 0.402 (inactive) | -0.863 (inactive) | 0.601 (inactive) | -1.6 (inactive) | 0.484 (inactive) | -0.16 (inactive) | -0.0798 | 0.19 | 1.62 (inactive) | 0.183 | -1.25 | -0.834 (inactive) | 0.296 (inactive) | -0.0984 (inactive)
3 | CCCC=C(CCC)[C@@H](NS(=O)(=O)c1ccccc1)c1ccc(C(F)(F)F)cc1 | -0.574 | 0.892 (inactive) | -2.56 (inactive) | -0.62 (inactive) | -0.415 (inactive) | 1.07 (inactive) | -0.28 (inactive) | -0.428 (inactive) | -3.59 | 0.0039 | -0.363 (inactive) | 0.528 | 0.118 | -1.19 (inactive) | -0.147 (inactive) | -0.423 (inactive)
4 | C=C(COC)C(=O)CC[C@H](OC(=O)c1ccccc1-c1ccccc1C(=O)O)c1ccc(OCCO)cc1 | -0.381 | 0.142 (inactive) | -0.288 (inactive) | -0.575 (inactive) | 1.3 (inactive) | -0.386 (inactive) | -0.752 (inactive) | -0.561 (inactive) | -0.7 | 0.0223 | 0.0817 (inactive) | 0.264 | -1.84 | -5.78 (inactive) | -0.33 (inactive) | -0.537 (inactive)
5 | O=C1c2ccccc2C(=O)C2CC([C@H]3Oc4ccccc4S(=O)(=O)N4CCC[C@@H]34)=CCC12 (stereo not given in full) | 0.0623 | -2.32 (inactive) | -0.583 (inactive) | 0.0834 (inactive) | -0.246 (inactive) | -0.841 (inactive) | 1.96 (inactive) | 0.34 (inactive) | 0.183 | 0.0374 | -0.26 (inactive) | -0.267 | -1.24 | -1.77 (inactive) | -0.278 (inactive) | -0.063 (inactive)
6 | CCCCC(CC)C(O)C1C=CC2C(=O)NC(=O)C2N1Nc1ccccn1 (stereo not given) | -1.39 | 0.332 (inactive) | -1.51 (inactive) | 0.56 (inactive) | 1.2 (inactive) | 0.852 (inactive) | -0.486 (inactive) | -0.112 (inactive) | -0.675 | 0.24 | 0.327 (inactive) | 0.781 | 0.133 | -3.87 (inactive) | 0.0438 (inactive) | -0.119 (inactive)
7 | COc1cc(C(O)C2C=CC3C(=O)N(C)C(=O)C3N2NC(=O)OC(C)(C)C)cc(OC)c1OC (stereo not given) | -1.22 | 1.74 (inactive) | -0.976 (inactive) | 0.0277 (inactive) | 0.847 (inactive) | 0.796 (inactive) | -1.01 (inactive) | -0.503 (inactive) | -1.24 | 0.085 | 1.56 (inactive) | 0.157 | -0.361 | -1.27 (inactive) | 0.873 (inactive) | 0.571 (inactive)
8 | CCCC[C@H]1OB(O)C[C@H]2C1=C(COc1ccccc1)Cn1c(=O)n(-c3ccccc3)c(=O)n12 | -0.0243 | -6.02 (inactive) | -0.0638 (inactive) | -2.51 (inactive) | 0.294 (inactive) | 0.458 (inactive) | 0.232 (inactive) | 0.0306 (inactive) | -0.0851 | -0.327 | 1.9 (inactive) | 0.286 | -0.902 | -7.43 (inactive) | -0.309 (inactive) | -0.247 (inactive)
9 | Cc1ccc(S[C@]2(C(=O)NCCN3CCOCC3)CC(=O)N(C3Cc4ccccc4C3)[C@@H]2c2ccc(CO)cc2)cc1 | -0.211 | 0.884 (inactive) | -0.209 (inactive) | 0.408 (inactive) | 0.0435 (inactive) | 0.948 (inactive) | 0.435 (inactive) | 0.337 (inactive) | -0.109 | -0.0282 | 0.487 (inactive) | 0.547 | -0.196 | -4.63 (inactive) | 0.672 (inactive) | 1 (inactive)
10 | CC[C@@H]1[C@@H]2C3C(=O)N(CC)C(=O)C3CC(=O)[C@@H]2[C@H](c2ccc(C)cc2)N1S(=O)(=O)c1ccc(C)cc1 (stereo not given in full) | -0.107 | -1.67 (inactive) | -1.27 (inactive) | -0.415 (inactive) | 0.409 (inactive) | -1.13 (inactive) | 0.694 (inactive) | 1.26 (inactive) | 0.887 | -0.0962 | -0.363 (inactive) | 0.73 | -0.226 | -3.54 (inactive) | -1.51 (inactive) | -1.33 (inactive)
